Source: the supplement of paper PMC10338343
± gives the standard deviation. The full ranking holds about 6,200 sequences; the median of “pre-steady-state target cleavage rate” is about 0.29, and the highest 2% start at about 2. For the sample, the highest values were picked, then their nearest neighbours and some sequences at random.

These sequences were tested on MIWI (PIWIL1) piRISC loaded with piRNA #1 (30 nt) (assay: pre-steady-state target cleavage rate (min^-1); MIWI and MILI are mouse PIWI proteins and EfPiwi is from a freshwater sponge; tags in brackets are library labels; higher = faster piRNA-guided slicing of the target). Conditions: guide: piRNA #1 5'p-UGAGGUAGUAGGUUGUAUAGUAUCCAGAGG; auxiliary factor: 500 nM mouse GTSF1.
Protocol: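 Cleave-'n-Seq: a library of target RNAs (target site embedded in constant flanks, ACAGCATTCCGCGTTAGTGATATCCG... 5' flank; DNA-blocked outside the site) at 0.1 nM was incubated with 1 nM active mouse MILI or MIWI piRISC (synthetic 5'-monophosphorylated piRNA guide) with or without 500 nM mouse GTSF1 at 33 °C for 1 min to 16 h. Uncleaved targets were sequenced and normalised to non-target controls, and the pooled three trials were fitted to a burst-and-steady-state model to give the pre-steady-state cleavage rate (min^-1; k3 is constrained to at most 1e-4). Sequence is the target site only; target names encode pairing extent (gX:gY) and contiguous / 1-mismatch / 2-mismatch / bulge geometry. Fits with R² ≤ 0 are excluded.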

Sequence | pre-steady-state target cleavage rate
GGUCCUGGAUACUAUACAACCUACUACCUCA | 1.97 ± 0.099
GGACUGGAUACUAUCCAACCUACUACCUCA | 1.76 ± 0.11
CCUCUGGUUACUAUACAACCUACUAGCUCA | 0.705 ± 0.055
GCUCUGGAUACUAUACAACCUACAACCUGA | 0.744 ± 0.14
CCUCUGGAUACUAUACAACCUACAACCUCA | 1.56 ± 0.1
GGAGACCUAUCUUUACAACCUACUACCUGA | 0.101 ± 0.025
GGAGUGGAUACUAUACAACCUACUAACCUCA | 0.901 ± 0.053
GGACCUGGAUACUAUACAACCUACUACCUCA | 1.96 ± 0.14
GGAGACGAUACUAUACAACCUACAUCCUCA | 0.342 ± 0.029
GGAGACGAAACUAUACAAGCUACUACCUCA | 0.872 ± 0.057
GCUCUCGAUACUAUACAACCUACUACCACA | 2.17 ± 0.15
GCACUCGAUACUAUACAACCUACUACCUCA | 1.43 ± 0.059
GCUCUCGAUACUAUACAACCUACUACCUCA | 1.86 ± 0.11
GGAGACGAUACUAUAGAACCUACUACCUCA | 1.14 ± 0.066
CCUCUGGAUACUAUGCAACCUACUACCUCA | 2.09 ± 0.13
GCUCAGGAUACUAUACAACCUACUACCUCA | 1.85 ± 0.11
GGAGUGGAUACUAUACAACCUACUGACCUCA | 0.489 ± 0.043
GCUCAGGAUACUAUACAACCUACUACCUGA | 0.681 ± 0.042
GCUCUGGAUACUAUACAACCUACAUGCUCA | 0.589 ± 0.072
GCUGUGGAUACUAUACAACCUACUACCUGA | 0.776 ± 0.18
GGAGAGGAUACUAUACAACCUACUACCUUA | 1.28 ± 0.066
GGUCUGGUUACUAUACAACCUACUACCUCA | 1.87 ± 0.11
GGUCUCCAUACUAUACAACCUACUACCUCA | 1.79 ± 0.1
GCUCUGCAUACUAUACAACCUACUACCUCA | 1.96 ± 0.11
GCUCUGGAUACAUAUACAACCUACUACCUCA | 1.54 ± 0.083

Sequence | pre-steady-state target cleavage rate
CCUCAGGAAACUAUACAACCUACUACCUCA | 2.04 ± 0.1
GGAGAGGAUACUAUAGAACCUACUUCCUCA | 0.00722 ± 0.0046
GGAGACGAUAGUAUACUACCUACUACCUCA | 0.67 ± 0.071
GGUCUAGGAUACUAUACAACCUACUACCUCA | 1.83 ± 0.1
CCUCUGGAUACUAUACAACCUACUACCUCG [g2:g30:cont:t1G] | 1.32 ± 0.094
GGUGUGGAUACUAUACAACCUUCUACCUCA | 0.734 ± 0.033
GCUCAGGAUACUAUACAACCUACUACCACA | 1.75 ± 0.1
GAUCUGGAUACUAUACAACCUACUACCUCA | 1.91 ± 0.097
CCUCUGGAUACUAUACAACCUACUACCCUCA | 1.38 ± 0.097
GGAGUGGAUACUAUACUACCUACAACCUCA | 0.428 ± 0.052
GCUCUGGAUACUAUACAACCUACUACCUA | 1.37 ± 0.1
GGAGACCAUACUAUACAACCUACUACCUCU [g2:g23:cont:t1U] | 1.7 ± 0.11
GGUCUGGAAACUAUACAACCUAGUACCUCA | 0.484 ± 0.077
GCUCUGGAUACUAUACAACCUCCUACCUCA | 1.2 ± 0.052
CCUAUGGAUACUAUACAACCUACUACCUCA | 2.15 ± 0.12
GGAGACGAUACUAUACAACCUACUACCUUA | 1.35 ± 0.09
GCUCUGGAUACUAUCACAACCUACUACCUCA | 1.62 ± 0.12
GGUCAGGAUACAAUACAACCUACUACCUCA | 1.69 ± 0.1
GGAGACCAUACAAUACAACCUACUAGCUCA | 0.486 ± 0.067
GGUCUGGAUAGUAUACAACCUACUACGUCA | 0.583 ± 0.055
CCUCUGGAUACUAAACAACCUACUACCUCA | 1.86 ± 0.12
CCUCUGGUUACUAUUCAACCUACUACCUCA | 2.15 ± 0.14
GGAGACCUAUCUAAACAACCUACAACCUCA | 0.00335 ± 0.0022
CCUCUGGAUACUAUACAACCUACUACUCUCA | 2.32 ± 0.16
GCUCUCGAUUCUAUACAACCUACUACCUCA | 2.09 ± 0.12

Sequence | pre-steady-state target cleavage rate
GGAGACCUAACUAUACUACCUUCUACCUCA | 0.00903 ± 0.0034
GGAGACGAAAGUAUACAACCUACUACCUCA | 0.527 ± 0.062
GGUCUGGAUACUAUACAACGUUCUACCUCA | 0.117 ± 0.014
GGAGACCUUACUAUACAAGCUAGUACCUCA | 0.471 ± 0.033
CCUCUGGAUACUAUACAACCUACUACCUACA | 1.79 ± 0.096
GGAGUGGAUAUUAUACAACCUACUACCUCA | 1.48 ± 0.072
GGUCUGGAUAGUAUACAACGUACUACCUCA | 0.319 ± 0.047
GCUCUGGAUACUAAUACAACCUACUACCUCA | 1.49 ± 0.09
GGAGACCUAUGAAUACUAGCUACUACCUCA | < 0.0001
CUCUGGAUACUAUACAACCUACUACCUCA | 2.17 ± 0.14
GGAGACCUAACUUACAACCUACUACCUCA | 0.00932 ± 0.008
GGAGACCUAUGAUAACAACCUACAUGGAGA [g8:g16:cont:t1A] | < 0.0001
GCUCUGGAUACUAUUCAACCUACAACCUCA | 1.3 ± 0.099
CCCCUGGAUACUAUACAACCUACUACCUCA | 2.45 ± 0.15
CCUCUCGAUACUAUACAACCUACUACCUCA | 2.01 ± 0.12
GGUCUGGUUUCUAUACAACCUACUACCUCA | 1.8 ± 0.12
GCUCUGCGAUACUAUACAACCUACUACCUCA | 2.02 ± 0.12
GGACUCGAUACUAUACAACCUACUACCUCA | 1.69 ± 0.12
GCUCUGCAUACUAUUCAACCUACUACCUCA | 1.93 ± 0.12
GGACUGGAUACUAUACAACCUAUUACCUCA | 0.86 ± 0.075
CCUCUAGGAUACUAUACAACCUACUACCUCA | 2.12 ± 0.12
GGUCAGGAUACUAUUCAACCUACUACCUCA | 1.79 ± 0.1
CCUCAGGAUACUUUACAACCUACUACCUCA | 2.1 ± 0.13
